An excerpt weighted towards active compounds, which were near 21% of everything screened.
DRD3 antagonist: blocks the human D3 dopamine receptor; D3R cells, DiscoveRx beta-arrestin luminescence, antagonist mode; active compounds read low; P35462; actives 2.5% (n = 360,000); max response, negative = inhibition, %; in the data active = max response below about -50%; inconclusive = no clear call, values can overlap the other calls
Target sequence (P35462 whole entry, looked up): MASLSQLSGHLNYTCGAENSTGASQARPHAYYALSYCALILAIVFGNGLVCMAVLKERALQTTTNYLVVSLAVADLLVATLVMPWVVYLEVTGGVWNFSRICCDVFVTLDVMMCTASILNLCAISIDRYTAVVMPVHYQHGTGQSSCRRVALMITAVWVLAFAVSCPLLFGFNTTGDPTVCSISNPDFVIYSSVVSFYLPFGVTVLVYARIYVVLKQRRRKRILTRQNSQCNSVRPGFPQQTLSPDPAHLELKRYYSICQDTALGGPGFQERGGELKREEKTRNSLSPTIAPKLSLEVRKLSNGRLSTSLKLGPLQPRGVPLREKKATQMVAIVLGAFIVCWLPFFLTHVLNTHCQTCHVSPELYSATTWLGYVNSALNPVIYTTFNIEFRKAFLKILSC
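Cells expressing the human receptor were seeded at 1500 cells/well, incubated overnight at 37 degrees C in 5% CO2, then exposed to library compounds with dopamine controls for 90 minutes at 37 degrees C before luminescent detection.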
TDP1 cell CPT: DT40-hTDP1 cell growth loss with CPT; chicken DT40 Tdp1-/-;hTDP1 cells + 20 nM CPT, ATP luminescence, 48 h; Potency, µM (series often up to 46.2 µM), hits mostly inhibitors; actives 12% (n = 420,000); AID 686979; note: nearly all actives have a fitted effect of over 55% in size
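Chicken DT40 Tdp1-/- cells stably complemented with human TDP1 were seeded at 400 cells/well in medium containing 20 nM camptothecin, exposed to pin-transferred compounds, and grown at 37 °C for at least 48 hr. Viability was read as ATP luminescence.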
IL1B secr inh: inhibitors of inflammasome signaling (IL-1 beta secretion) | AID 743279 | activity change, % at 57.5 µM | THP-1 LPS/ATP IL-1B secretion, AlphaLISA, 16 h; active compounds read low | actives 4.7% (n = 360,000); in the data active = activity change below about -50%; inconclusive = mostly about -30% to -49%
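THP-1 cells pretreated 1 hr with compounds (up to 57.5 uM final), then stimulated with LPS (250 ng/mL final) plus ATP (1.25 mM final); secreted IL-1B measured by AlphaLISA after 16 hr, decreased signal indicating inhibition.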
ClpP mod: qHTS Assay for Activators of ClpP; ATP-dependent Clp protease proteolytic subunit (Bacillus subtilis (strain 168)), P80244; purified B. subtilis ClpP, FRET peptide cleavage, 20 min; Potency, µM (series often up to 57.5 µM); actives 1.9% (n = 340,000); AID 651965, 2013; active = well fitted falling curve with a large enough effect; inconclusive = small, poorly fitted or top-dose-only effect; inactive = no such curve, though single readings can be large or run the other way; note: the source files actives as falling curves though it sought activators and does not explain the sign; nearly all actives have a fitted effect of over 65% in size
Target sequence (P80244 whole entry, looked up): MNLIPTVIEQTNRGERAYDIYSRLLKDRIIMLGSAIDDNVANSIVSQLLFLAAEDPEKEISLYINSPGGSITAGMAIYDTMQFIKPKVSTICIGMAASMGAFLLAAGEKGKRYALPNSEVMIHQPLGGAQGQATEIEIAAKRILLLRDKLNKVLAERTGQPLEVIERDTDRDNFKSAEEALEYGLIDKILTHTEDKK
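FRET quenching reversal measured ClpP activation: 10 microg/mL B. subtilis ClpP at pH 8 with the FRET-FV decapeptide, read at 430 nm after 320 nm excitation. The 20-min minus 0-min signal was scaled between DMSO/no-enzyme wells and ADEP (5.8 microM final).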
TDP1 cell noCPT: qHTS for Inhibitors of human tyrosyl-DNA phosphodiesterase 1 (TDP1): qHTS in cells in absence of CPT. DT40 Tdp1-/- hTDP1 cells, no CPT, ATP luminescence, 48 h. Potency, µM (highest dose often 46.2 µM), actives largely listed as inhibitors. actives 15% (n = 420,000). AID 686978, 2013; note: nearly all actives have a fitted effect of over 55% in size
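Camptothecin absent (DMSO only). Human TDP1-complemented DT40 knockout cells, 400 cells/well, 37 °C for minimum 48 hr; ATP measured via CellTiter-Glo, 30 min dark incubation, luminescence.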
DRD3 agonist: activates the human D3 dopamine receptor; P35462; D3R DiscoveRx beta-arrestin cells, luminescence, 90 min; max activation, %; actives 0.58% (n = 410,000); AID 652048; in the data active = max activation above about 30%
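Agonist-mode cell screen: cells plated at 1500/well and incubated overnight at 37 °C, then exposed to library compounds for 90 min at 37 °C. Detection reagent was added for 30–60 min at room temperature, and luminescence was read.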
Numbers stand for hits; . = inactive; ? = inconclusive; / = not tested or not shown; ! = repeats disagree; [ ] = remark or other dose. Unless noted, calls come from the whole dose curve; as a rule, active = well fitted inhibition curve with a large enough effect; inconclusive = small, poorly fitted or top-dose-only effect; inactive = flat fitted curve, though single readings scatter.

SMILES | DRD3 antagonist | TDP1 cell CPT | IL1B secr inh | ClpP mod | TDP1 cell noCPT | DRD3 agonist
COc1cc2c(C(=O)N3CCN(c4cccc(C(F)(F)F)c4)CC3)cn(CC(C)C)c(=O)c2cc1OC | / | 16µM | / | . | 18µM | .
COCCNC(=O)c1c[nH]c2ccc(S(=O)(=O)N3CCC4(CC3)OCCO4)cc2c1=O | . | . | . | 20µM | . | .
NCCCC[C@H](NC(=O)[C@@H]1CCCN1C(=O)[C@@H]1CSSC[C@H](N)C(=O)N[C@@H](Cc2ccc(O)cc2)C(=O)N[C@@H](Cc2ccccc2)C(=O)N[C@@H](CCC(N)=O)C(=O)N[C@@H](CC(N)=O)C(=O)N1)C(=O)NCC(N)=O | / | . | / | / | . | .
O=C(/C=C/c1ccc([N+](=O)[O-])cc1)Nc1ncc([N+](=O)[O-])s1 | . | 5.8µM | -78 | . | 8.2µM | .
CC1=C(c2ccc(C(C)C)cc2)S(=O)(=O)N=C1N1CCN(C(=O)c2ccco2)CC1 | . | . | . | . | . | .
CCC(=O)N1CCc2cc(Br)cc(S(=O)(=O)N(C)c3ccc(OC)cc3OC)c21 | . | 18µM | . | / | 18µM | .
Cc1ccc(S(=O)(=O)N2CCN(C(=O)c3ccc(Br)o3)CC2)c(C)c1 | . | ? | . | / | ? | .
Cc1ccc(C(=O)NC(=S)Nc2ccccc2N2CCOCC2)cc1C | . | 26µM | . | . | ? | .
COc1ccc(CNCc2c(C(=O)O)n(Cc3ccc(F)cc3)c3cc(C)ccc23)cc1OC | / | 20.6µM | / | . | 23.1µM | .
COc1ccc(C(CC(=O)Nc2cc(OC)c(OC)c(OC)c2)N2Cc3ccccc3C2=O)cc1 (stereo not drawn) | / | 23µM | / | . | 23µM | .
CCOC(=O)c1c(NC(=O)OC)sc2c1CCC2 | . | . | . | . | . | .
Cc1cc(F)ccc1NC(=O)CCSc1nc(-c2ccco2)cc(C(F)(F)F)n1 | / | . | / | . | . | .
O=[N+]([O-])c1ccc(NC2CCN(Cc3ccccc3)CC2)c([N+](=O)[O-])c1 | -62 | ? | . | . | 21µM | .
COc1cccc(N2CCN(C(=O)c3ccccc3SCC(=O)NCc3ccco3)CC2)c1 | . | ? | . | . | ? | .
Cc1cccc(C(=O)Nc2sc3c(c2C(=O)O)CCCC3)c1 | . | 16.4µM | . | . | ? | .
COc1ccc(N2CCN(C(=O)Nc3cn(CC(C)C)c(=O)c4ccccc34)CC2)cc1 | / | . | / | . | 15µM | .
Cc1cccc(NC(=O)c2oc3ccccc3c2NC(=O)c2cc(=O)c3cc(Cl)ccc3o2)c1 | / | ? | / | . | ? | .
CNC(=O)CN1C(=O)COc2ccc(S(=O)(=O)N3CCC(C)CC3)cc21 | / | / | / | . | / | .
Cc1cc(C)c2nc(N(Cc3cccnc3)C(=O)Cc3ccccc3)sc2c1 | / | ? | / | . | ? | .
Cc1ccccc1CN1[C@@H](C(C)C)COCCS1(=O)=O | . | . | . | . | . | .
Cc1ccc2nc(=O)c(NNc3ccccc3)cnc2c1 | . | ? | . | . | 10.3µM | .
O=C(CSc1nc(-c2ccc(F)cc2)cc(C(F)(F)F)n1)NCc1ccccc1 | / | . | / | . | . | .
COc1ccc(-n2c(C)cc(/C=C3\C(=O)NN(c4ccccc4)C3=O)c2C)cc1 | -58.5 | . | . | . | . | .
CCOC(=O)Cn1nc(/C=C/c2ccccc2)ccc1=O | . | . | . | ? | . | .
CC(Sc1ccccc1)C(=O)NN=C1CCCCCC1 (stereo not drawn) | . | . | . | / | . | .
SMILES | DRD3 antagonist | TDP1 cell CPT | IL1B secr inh | ClpP mod | TDP1 cell noCPT | DRD3 agonist
CCc1ccc(NC(=O)CSc2nc(=O)n(Cc3ccco3)c3c2CCC3)cc1 | / | ? | / | . | ? | .
CCOC(=O)c1c(C)oc2c1c(C=NCCC(=O)O)c(O)c1ccccc12 | ? | . | . | / | . | .
CCN(CC)S(=O)(=O)c1ccc(Oc2ccccc2OC)cc1 | . | 18µM | . | . | ? | .
COc1ccccc1N1CCN(CC(=O)Nc2ccc(Cl)c(C(F)(F)F)c2)CC1 | . | 21µM | . | . | ? | .
O=C(Nc1nc(-c2cccc3ccccc23)cs1)c1ccc2c(c1)S(=O)(=O)c1ccccc1C2=O | . | 18µM | . | / | 9.2µM | .
CCCN(CCC)C(=O)c1c[nH]c2ccc(S(=O)(=O)N(C)c3ccc(OCC)cc3)cc2c1=O | / | ? | / | . | ? | .
Cc1oc(-c2cccc(Cl)c2)nc1CN1CCCC(C(=O)NC(C)c2ccc3c(c2)OCCO3)C1 (stereo not drawn) | . | 21µM | ? | . | 12µM | .
COCc1c(C(=O)Nc2ccc(C)c(S(=O)(=O)N3CCOCC3)c2)oc2ccccc12 | . | ? | . | . | ? | .
CCc1cccc(CC)c1NC(=O)C1CN(S(=O)(=O)c2ccccc2)CCN1S(=O)(=O)c1ccccc1 (stereo not drawn) | . | ? | . | . | ? | .
COC1=CC(=O)C=C(OC)C1=O | -121 | 0.65µM | -107 | . | 0.82µM | .
Cc1ccc(NC(=O)c2ccccc2-c2ccc(C(F)(F)F)cc2)cc1S(=O)(=O)N1CCOCC1 | . | ? | . | . | 15µM | .
O=C1Nc2cccnc2N(C(=O)CCl)c2ccccc21 | . | 3.26µM | -96.1 | / | 2.59µM | .
CNC(=S)N/N=C/c1cc(Br)cc(Br)c1O | ? | ? | . | . | ? | .
CC1Cn2c(nc3sc4c(c3c2=O)CC(C)(C)OC4)N1CCO (stereo not drawn) | . | . | . | . | . | .
O=C(Nc1ccc(Cl)cc1)Nn1cnnc1 | . | . | ? | / | . | .
COc1ccccc1C1CN(CCNC(=O)c2sccc2Cl)Cc2ccccc2O1 (stereo not drawn) | / | .[9.04 µM] | / | / | . | /
COc1ccc(OC)c(-c2cc(C(=O)N/N=C/c3ccc(F)cc3)c3ccccc3n2)c1 | . | 5.17µM | / | / | 1.03µM | .
NC(N)=NC(N)=Nc1cccc(Cl)c1 | . | ? | . | . | 21µM | .
CC(C)(C)c1ccc(C(=O)NCCCN2CCN(CCCNC(=O)c3ccc(C(C)(C)C)cc3)CC2)cc1 | . | 9.2µM | -81 | . | 9.2µM | .
O=C(c1cccc(S(=O)(=O)NCc2ccccc2)c1)N1CCN(c2ccccc2)CC1 | . | 6.5µM | . | . | 5.2µM | .
CCCc1nc(NCc2ccccn2)c2nnn(Cc3ccccc3F)c2n1 | . | ? | . | . | ? | .
O=C(NC1CC(=O)N(c2ccc(Cl)cc2)C1)c1ccc(S(=O)(=O)N2CCCC2)cc1 (stereo not drawn) | / | ? | / | . | ? | .
Cc1nn(CC(=O)N2CCN(c3cccc(Cl)c3)CC2)c(=O)c2c1sc1ccccc12 | / | . | / | . | . | .
C=CCn1c(SCC(=O)N2CC(=O)Nc3ccccc32)nc2scc(-c3ccccc3)c2c1=O | . | ? | -52.0 | . | ? | .

Screens deposited in PubChem BioAssay by National Center for Advancing Translational Sciences (NCATS).
